Results filed as inconclusive are left out. Calls of active or inactive are those of the source. Calls come from the whole dose curve; as a rule, active = well fitted curve in the direction sought with a large enough effect; inconclusive = small, poorly fitted or top-dose-only effect, or another doubt; inactive = no such curve, though single readings can be large; an effect the other way counts as inactive or inconclusive.

For assay [1], the target named is Voltage-gated inwardly rectifying potassium channel KCNH2 (Homo sapiens) (UniProt Q12809). Put plainly: qHTS Assay for Small Molecule Inhibitors of the Human hERG Channel Activity (AID 588834).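 Note: lower thallium flux fluorescence means stronger hERG block; nearly all actives have a fitted effect of over 50% in size.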 Note: potency is the fitted concentration of half-maximal effect. The method in brief: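 Step 1: BacMam hERG transduction of U2OS, 4 hrs RT. Step 2: overnight 37 °C, plate 2000 cells/well, 4 hr. Step 3: FluxOR load, compound 10 min, stimulate, read fluorescence.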
Chain of Voltage-gated inwardly rectifying potassium channel KCNH2 (Homo sapiens) (Q12809 whole entry, looked up): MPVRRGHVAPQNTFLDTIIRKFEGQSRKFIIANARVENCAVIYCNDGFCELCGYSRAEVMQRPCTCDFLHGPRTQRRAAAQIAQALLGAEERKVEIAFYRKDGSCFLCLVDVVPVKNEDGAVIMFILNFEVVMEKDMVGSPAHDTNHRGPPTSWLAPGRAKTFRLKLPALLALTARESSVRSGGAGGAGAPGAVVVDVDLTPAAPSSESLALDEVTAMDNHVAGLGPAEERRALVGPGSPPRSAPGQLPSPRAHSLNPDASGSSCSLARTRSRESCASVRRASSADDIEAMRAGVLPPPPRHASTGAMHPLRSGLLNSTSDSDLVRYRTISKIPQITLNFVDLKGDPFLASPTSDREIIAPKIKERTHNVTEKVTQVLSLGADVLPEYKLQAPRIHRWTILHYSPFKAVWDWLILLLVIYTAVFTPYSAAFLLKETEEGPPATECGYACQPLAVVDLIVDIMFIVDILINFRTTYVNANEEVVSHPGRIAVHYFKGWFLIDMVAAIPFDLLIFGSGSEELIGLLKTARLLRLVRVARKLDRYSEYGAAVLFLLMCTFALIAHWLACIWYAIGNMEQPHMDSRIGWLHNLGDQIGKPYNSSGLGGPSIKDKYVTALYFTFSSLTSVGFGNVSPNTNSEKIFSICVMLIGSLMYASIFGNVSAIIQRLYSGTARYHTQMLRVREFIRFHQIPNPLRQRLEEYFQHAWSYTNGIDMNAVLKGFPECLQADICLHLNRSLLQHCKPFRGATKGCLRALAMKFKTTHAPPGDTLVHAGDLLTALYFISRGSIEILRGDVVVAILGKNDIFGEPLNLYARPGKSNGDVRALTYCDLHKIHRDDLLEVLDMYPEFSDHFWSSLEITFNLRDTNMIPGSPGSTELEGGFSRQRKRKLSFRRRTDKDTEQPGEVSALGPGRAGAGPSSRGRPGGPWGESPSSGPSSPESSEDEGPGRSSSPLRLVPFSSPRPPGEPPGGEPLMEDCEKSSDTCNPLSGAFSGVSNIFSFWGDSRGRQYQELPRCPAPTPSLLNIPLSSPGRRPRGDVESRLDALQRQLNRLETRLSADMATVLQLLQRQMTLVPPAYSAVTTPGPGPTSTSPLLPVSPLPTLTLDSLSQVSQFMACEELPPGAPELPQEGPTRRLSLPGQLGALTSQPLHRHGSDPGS

Assay [2] is described as follows: S16 Schwann cell viability assay (CellTiter-Glo assay) (AID 624031).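 Note: native untransfected S16 rat Schwann cells; series mostly up to about 58 µM; nearly all actives have a fitted effect of over 70% in size.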 Summed up: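 Concentration-effect curves come from CellTiter-Glo luminescence of S16 rat Schwann cells after 24 h compound exposure. Each reading was normalized to DMSO wells (0%) and wells without cells, and curves were ranked by r2 and response magnitude.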
A general note: ATP-based viability assays read luminescence as a measure of living cells.

The target of assay [3] is Glutaminase kidney isoform, mitochondrial (Homo sapiens) (UniProt O94925). Kind of assay: qHTS for Inhibitors of Glutaminase (GLS): LOPAC Validation (AID 624146). Note: nearly all actives have a fitted effect of over 60% in size. Note: potency is the fitted concentration of half-maximal effect. The method in brief:
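Coupled fluorescence readout: glutamate oxidase/HRP/Amplex Red detect glutamate formed by hKGA from L-glutamine (1 mM solution added). Buffer 45 mM KH2PO4 pH 8.2, 0.02% Tween-20; reads at t0 and 30 min RT.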
(In general: In qHTS, concentration-response curves come from the screen itself.)

Assay [4] can be described thus: qHTS of Trypanosoma Brucei Inhibitors: LOPAC Validation (AID 624147). The method in brief: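 Assay buffer: 50 mM TEA pH 7.2, 100 mM KCl, 10 mM MgCl2, 0.05% BSA, 0.01% Tween-20. Pyruvate kinase from T. brucei plus substrate met compound, then ADP (130 uM final). Luminescence was read post 45 min RT.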
For assay [5], the target named is Glucagon-like peptide 1 receptor (Homo sapiens) (UniProt P43220). Put plainly: qHTS of GLP-1 Receptor Agonists: LOPAC Validation (AID 624148).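 Note: higher luminescence signal means agonism.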 Summed up:
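HEK293 cells stably co-expressing a cAMP-responsive luciferase reporter and a hypersensitive GLP-1R were plated 12 h at 37 °C and exposed to compounds for 4-6 hr at 37 °C, 5% CO2. Luminescence was read 12 min after adding detection reagent.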

Assay [6] in a line: qHTS of Nrf2 Activators: LOPAC Validation (AID 624149). Summed up:
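AREc32_Fluc cells, 1000/well, OPTI-MEM + 5% FBS, o/n 37 deg C 5% CO2; compound pin-transfer, 24 hr 37 deg C; Steady-Glo 30 min RT, luminescence read.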

Assay [7] is described as follows: HTS Assay for Allosteric Antagonists of the Human D2 Dopamine Receptor: Hit Validation in HTRF (AID 624455). The method in brief:
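HTRF read-out; cells stably expressing D1 receptor; hits scored for inhibition of D1-mediated response. Primary screen: calcium flux, force-coupled inducible Hek293 Trex D2 line, antagonism vs EC80 dopamine.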

Assay [8] can be described thus: S16 Schwann cell PMP22 intronic element firefly luciferase assay (AID 624032). Note: nearly all actives have a fitted effect of over 30% in size. Note: potency is the fitted concentration of half-maximal effect. The method in brief: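 Rat S16 Schwann cells stably carrying a PMP22 intronic element-driven Fluc reporter were seeded overnight, then exposed to compounds for 24 h at 37 °C. Luminescence was normalized to PTC124 (positive control) and DMSO (0% activity).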
Assay [9] concerns the target Luciferin 4-monooxygenase (Photinus pyralis) (UniProt P08659). Put plainly: Biochemical firefly luciferase enzyme assay for NPC (AID 624030).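 Note: purified P. pyralis luciferase at 10 nM with luciferin and ATP substrate; series mostly up to about 59 µM; nearly all actives have a fitted effect of over 70% in size.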 The method in brief:
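Counter-screen for direct inhibition of the luciferase enzyme by approved-drug library compounds, run at 10 nM enzyme in 50 mM Tris acetate (final). Luminescence was read within 5 min of enzyme-buffer addition and normalized to PTC124 versus DMSO (0%).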

Chain of Glucagon-like peptide 1 receptor (Homo sapiens) (P43220 whole entry, looked up): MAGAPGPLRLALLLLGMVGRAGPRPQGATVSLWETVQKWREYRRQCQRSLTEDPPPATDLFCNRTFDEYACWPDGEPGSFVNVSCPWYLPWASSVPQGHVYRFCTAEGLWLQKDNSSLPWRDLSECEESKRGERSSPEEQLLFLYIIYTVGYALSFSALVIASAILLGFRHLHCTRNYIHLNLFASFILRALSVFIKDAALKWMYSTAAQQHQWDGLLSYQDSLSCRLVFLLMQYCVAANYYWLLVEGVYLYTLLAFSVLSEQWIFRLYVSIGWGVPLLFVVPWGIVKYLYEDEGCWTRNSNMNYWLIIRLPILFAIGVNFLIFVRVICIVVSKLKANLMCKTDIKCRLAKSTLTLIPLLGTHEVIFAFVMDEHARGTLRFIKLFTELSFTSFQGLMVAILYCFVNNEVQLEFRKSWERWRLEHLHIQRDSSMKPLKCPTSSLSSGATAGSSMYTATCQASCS
Chain of Glutaminase kidney isoform, mitochondrial (Homo sapiens) (O94925 whole entry, looked up, canonical isoform): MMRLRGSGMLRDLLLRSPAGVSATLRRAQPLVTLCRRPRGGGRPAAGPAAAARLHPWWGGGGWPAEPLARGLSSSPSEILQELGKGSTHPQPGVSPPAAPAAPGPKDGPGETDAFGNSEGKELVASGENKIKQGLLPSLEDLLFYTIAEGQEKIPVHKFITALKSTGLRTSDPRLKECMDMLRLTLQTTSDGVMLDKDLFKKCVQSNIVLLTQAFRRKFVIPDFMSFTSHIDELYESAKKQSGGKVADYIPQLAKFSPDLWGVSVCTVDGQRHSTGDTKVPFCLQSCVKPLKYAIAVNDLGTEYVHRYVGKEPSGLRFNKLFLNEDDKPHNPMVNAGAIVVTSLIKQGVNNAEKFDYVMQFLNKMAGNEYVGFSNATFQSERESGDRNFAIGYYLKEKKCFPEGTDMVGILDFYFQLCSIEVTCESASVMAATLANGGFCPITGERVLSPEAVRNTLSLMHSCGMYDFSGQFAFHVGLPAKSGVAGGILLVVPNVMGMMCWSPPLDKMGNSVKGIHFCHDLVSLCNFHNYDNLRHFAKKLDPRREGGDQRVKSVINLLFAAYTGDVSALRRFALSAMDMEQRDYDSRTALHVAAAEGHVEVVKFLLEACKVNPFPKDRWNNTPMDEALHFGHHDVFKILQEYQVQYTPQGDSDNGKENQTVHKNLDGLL
Chain of Luciferin 4-monooxygenase (Photinus pyralis) (P08659 whole entry, looked up): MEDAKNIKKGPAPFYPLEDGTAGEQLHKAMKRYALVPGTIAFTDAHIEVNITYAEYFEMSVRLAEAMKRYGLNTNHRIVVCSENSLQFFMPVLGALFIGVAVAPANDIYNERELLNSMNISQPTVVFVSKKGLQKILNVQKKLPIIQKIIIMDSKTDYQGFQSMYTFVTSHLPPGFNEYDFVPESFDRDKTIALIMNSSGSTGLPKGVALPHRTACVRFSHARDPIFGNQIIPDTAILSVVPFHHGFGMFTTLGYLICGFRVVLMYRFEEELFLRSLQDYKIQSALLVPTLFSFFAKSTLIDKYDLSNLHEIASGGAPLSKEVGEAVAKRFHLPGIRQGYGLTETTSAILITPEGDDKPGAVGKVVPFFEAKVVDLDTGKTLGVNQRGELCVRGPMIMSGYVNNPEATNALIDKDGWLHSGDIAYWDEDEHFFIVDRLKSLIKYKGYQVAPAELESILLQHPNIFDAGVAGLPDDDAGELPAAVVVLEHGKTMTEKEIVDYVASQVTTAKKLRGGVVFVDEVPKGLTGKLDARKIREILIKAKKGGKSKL

Take `COC([CH2][Hg])CNC(=O)c1ccccc1OCC(=O)O` (centres undefined): the Potency result in assay [1] and in [2] was “inactive” throughout.

For the molecule `C/C(O)=C(\C#N)C(=O)Nc1cc(Br)ccc1Br`, the Potency entry in [1], in assay [3], in assay [4], in assay [6] and in assay [7] was “inactive” throughout. Moreover, in [5], the molecule was called inactive.

In the case of `N[C@@H](CCl)C(=O)O`, the Potency entry in assay [1], in assay [3], in assay [4], in assay [6] and in [7] was “inactive” each time. The molecule was classed as inactive in [5].

Turning to `CC(N)Cc1c[nH]c2ccc(OCc3cccs3)cc12` (centres undefined), in assay [1], the Potency was 2.82 µM (active). Besides, the Potency entry in [3], in assay [4] and in [7] was “inactive” throughout. In addition, the molecule was classed as inactive in [5].

`COc1ccc2c(c1)/C(=C/c1cnc[nH]1)C(=O)N2`: the Potency result in assay [1], in assay [3], in assay [4] and in assay [7] was “inactive” each time. Also, the result in [5] was inactive.

As for `CC(N)c1cccc(Cl)c1Cl` (centres undefined), the Potency entry in assay [1], in assay [3], in [4] and in [7] was “inactive” throughout. The result in assay [5] was inactive.

As to `CNc1ccc2oc(C[C@H]3O[C@@]4(CC[C@H]3C)O[C@H]([C@H](C)C(=O)c3ccc[nH]3)[C@H](C)C[C@H]4C)nc2c1C(=O)O`, the Potency was 3.16 µM (active) in [1] and 3.55 µM (active) in [3]. Besides, the Potency result in assay [4], in [6] and in assay [7] was “inactive” throughout. Further, the call in assay [5] was inactive.

For `c1ccc2sc(SNC3CCCCC3)nc2c1`, the Potency result in assay [1], in assay [2] and in assay [8] was “inactive” each time.

`F/C(COc1ccc2c(c1)[nH]c1ccccc12)=C1/CN2CCC1CC2`: the Potency in assay [1] is 22.4 µM (active). Also, the Potency entry in assay [8] is “inactive”.

Consider `NC(=O)c1ccc(OCC(O)CN2CC=C(c3ccc(F)cc3)CC2)cc1` (centres undefined), for which the Potency in assay [1] was 7.94 µM (active). In addition, the Potency entry in assay [3], in assay [4], in [6] and in [7] was “inactive” each time. The molecule was classed as inactive in assay [5].

For the molecule `Ic1ccccc1CNC1C2CCN(CC2)C1C(c1ccccc1)c1ccccc1` (centres undefined), the Potency in [1] is 1 µM (active). The Potency entry in assay [4], in assay [6] and in assay [7] was “inactive” in each case. Also, the call in assay [5] was inactive.

`CCOc1ccc2c3c1O[C@H]1[C@@H](O)C=C[C@H]4[C@@H](C2)N(C)CC[C@@]341`: the Potency entry in assay [9] and in assay [2] was “inactive” each time. Further, the Potency in assay [8] was 16.1 µM (active).

As for `C[N+](C)(C)CC#CCN1CCCC1=O`, the Potency entry in assay [1], in [3], in assay [4] and in assay [7] was “inactive” each time. Further, in assay [5], the molecule was called inactive.
